Screens: PubChem BioAssay, The Scripps Research Institute Molecular Screening Center
SF1 inhibitor = inhibitors of human SF-1, primary screen, cell-based, CHO-K1, Gal4-SF-1 LBD, luciferase luminescence; AID 525, 2006; 0.55% of 65,000 active; inhibition, % at 10 µM; CHO-K1 Gal4-SF-1 LBD luciferase reporter;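 active means inhibition above the mean inhibition of all tested compounds plus 3 SD, cut at about 48% in these data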
Target sequence (Q13285 whole entry, looked up, the tested form may be a part): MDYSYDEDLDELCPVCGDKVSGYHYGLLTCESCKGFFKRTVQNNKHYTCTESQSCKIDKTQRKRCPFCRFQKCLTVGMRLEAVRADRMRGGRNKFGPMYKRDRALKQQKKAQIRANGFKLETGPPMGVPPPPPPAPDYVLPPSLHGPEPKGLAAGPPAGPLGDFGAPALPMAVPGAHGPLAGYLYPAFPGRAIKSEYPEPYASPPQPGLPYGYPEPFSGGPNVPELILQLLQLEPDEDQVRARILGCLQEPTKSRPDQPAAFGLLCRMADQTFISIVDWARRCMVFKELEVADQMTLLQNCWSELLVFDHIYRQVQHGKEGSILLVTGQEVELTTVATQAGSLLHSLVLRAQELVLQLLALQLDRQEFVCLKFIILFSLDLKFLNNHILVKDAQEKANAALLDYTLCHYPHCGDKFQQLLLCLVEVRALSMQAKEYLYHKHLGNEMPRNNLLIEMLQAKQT
Large screens that a line does not name were inactive. Many of the other results were omitted from the sample, so hits are more common in it than they were.

O=C(/C=C\Nc1ccccn1)c1ccc(Cl)cc1	SF1 inhibitor 64.1
CC(C)c1ccc2oc(-c3cc(N)ccc3O)nc2c1	SF1 inhibitor 60
COc1cc(C(=O)Oc2c(CN3CCOCC3)cc(Cl)c3cccnc23)cc(OC)c1OC	SF1 inhibitor 55.4
CCN1CCCC1CNC(=O)CCNC(=O)c1cc(OC)c(OC)c(OC)c1 (centres undefined)	none
Cn1c(SCC(=O)Nc2cc(=O)n(C)c(=O)n2C)nnc1-c1cccs1	none
O=C1c2ccccc2C(=O)N1Cc1nc(-c2ccccc2)no1	none
O=C(/C=C\Nc1ccc2c(c1)OCO2)c1ccccn1	SF1 inhibitor 83
Cc1ccc(-c2ccc(OCC(=O)N3CCOCC3)cc2)cc1	none
CCOC(=O)Cn1c(CN2CC(C)OC(C)C2)nc2c1c(=O)n(C)c(=O)n2C (centres undefined)	none
COc1cc(/C=N/O)ccc1OCc1ccc(C(=O)O)cc1	SF1 inhibitor 90.6
CCN1CCN(Cc2nc3c(c(=O)n(C)c(=O)n3C)n2CCCc2ccccc2)CC1	none
COc1cccc(-c2nnc(Nc3nc4c(F)cccc4s3)o2)c1	none
Cn1c(SCC(=O)Nc2sc3c(c2C#N)CCC3)nnc1C1COc2ccccc2O1 (centres undefined)	none
COc1ccc(O)c(C(=O)CC(=O)c2ccc(F)cc2)c1	SF1 inhibitor 51.8
O=C(CNc1ccc(Oc2ccccc2)cc1)N1CCOCC1	none
c1ccc(OCCSc2nnnn2-c2ccccc2)cc1	none
O=C1c2ccccc2C(=O)C1c1ccc2ccccc2n1	SF1 inhibitor 72.1
COc1ccc(C2=NOC(C(=O)NCCCN3CCOCC3)C2)cc1 (centres undefined)	none
O=C(CN1C(=O)CSC1=O)N1CCc2ccccc2C1	none
CCn1c2ccccc2c2cc(NC(=O)CSc3nnnn3-c3ccccc3)ccc21	SF1 inhibitor 70.3
CC(=O)c1c(C)[nH]c(C(=O)OCCCCN2C(=O)c3ccccc3C2=O)c1C	SF1 inhibitor 84
COc1cccc(CN(Cc2cccnc2)S(=O)(=O)c2ccc(-n3cnnn3)c(C)c2)c1	none
Cc1cc(=O)oc(C)c1C(=O)N1CCN(C(c2ccccc2)c2ccccc2)CC1	none
COc1ccc(-c2nc(C)c(C(C)=O)n2O)cc1OC	none
C/C(=N\O)c1ccc2c3c([nH]c2c1)CCCC3	none
Cc1ccc(-c2cc3c(nn2)-c2ccccc2C3=O)cc1	SF1 inhibitor 88.1
Cc1ccc2cc3cc(C(=O)N(C)C4CCCCC4)oc3nc2c1	none
CCn1nccc1C(=O)Nc1ccc(Cl)cc1Cl	none
CCOc1ccc(-c2nnc(N)o2)cc1	none
Cc1ccc(S(=O)(=O)N2CCN(C(=O)N3CCOCC3)C2C)cc1 (centres undefined)	none
CCN1C(=O)CC(C(=O)NC)SC1=Nc1cc(Cl)c(O)c(Cl)c1 (centres undefined)	none
CCOC(=O)c1c(C)[nH]c(C)c1C(=O)COC(=O)CCOc1ccccc1OC	none
O=C(c1cccs1)c1cn(CC(=O)N2CCc3ccccc3C2)c2ccccc12	none
O=C(CCCSc1nc2ccccc2[nH]1)NC1=NCCS1	none
Cc1cc(N2CCc3ccccc32)n2ncnc2n1	none
C(=N\n1cnnc1SCc1ccccc1)/c1ccco1	none
CC(=O)N1CCN(c2ccc(Oc3nc(-c4ccccc4)nc4ccccc34)cc2)CC1	none
C=CCOC(=O)CN1C(=O)c2ccccc2C1=O	none
Cc1c(C(=O)NCc2ccco2)sc2nc(-c3ccccc3)cn12	none
Cc1ccc(-c2nc(-c3ccccc3)no2)c(Cl)c1	SF1 inhibitor 70
COCCCNc1oc(-c2ccccc2OC)nc1C#N	none
COc1cccc(-c2nnc(NC(=O)c3ccc(S(=O)(=O)N4CC(C)OC(C)C4)cc3)o2)c1 (centres undefined)	SF1 inhibitor 49.3
O=C(O)CCC(=O)N1CCN(c2cccc(Cl)c2)CC1	none
CCc1ccccc1NC(=O)c1nnn(CC(=O)Nc2ccccc2C)c1N	none
O=C(NCC1CCCO1)c1ccc2nc(N3CCCCC3)sc2c1 (centres undefined)	none
Nc1ccc2oc(CCc3ccccc3)nc2c1	none
NC(=O)c1c(NC(=O)Cc2cccs2)sc2c1CCC2	none
c1cncc(-c2nnc(SCc3nc4ccccc4[nH]3)o2)c1	SF1 inhibitor 56.3
COc1cccc(-c2nc(-c3ccccc3)no2)c1	none
Nc1nonc1-c1nc2ccccc2n1Cc1ccc(Cl)cc1	none
COC(=O)C(C)n1cnc2c(cnn2-c2ccc(Cl)cc2)c1=O (centres undefined)	none
CCCC(=O)Nc1ccc(NC(=O)c2cccc(OC)c2)nc1	none
O=c1cc(NCC2CCCO2)[nH]c(=O)n1-c1ccc(Cl)cc1 (centres undefined)	none
COc1nc(OCCNC(=O)Nc2ccccc2)nc(N(C)C)n1	none
Cc1ccccc1-c1nc2cc(N)ccc2o1	none
Cc1cnc(NC(=O)CSc2nnc(-c3ccccc3)o2)s1	none
COc1ccc(-c2noc(CCCC(=O)NCCc3ccccc3)n2)cc1OC	SF1 inhibitor 60.0
CCOc1cccc(C(=O)Nc2nnc(-c3ccco3)s2)c1	none
CN(C)S(=O)(=O)c1ccc(C(=O)N2CCC(c3nc4ccccc4o3)CC2)cc1	none
Cc1ccccc1NS(=O)(=O)c1ccc(OCC(=O)N2CCCC2)cc1	none
COc1ccccc1-c1nnc(SCC(=O)NC2CCCCC2)o1	none
O=C(CSc1nnnn1-c1ccccc1)NC(=O)Nc1ccc2c(c1)OCCO2	none
Cc1cc(C)c2[nH]c(=O)c(C(c3nnnn3Cc3ccc4c(c3)OCO4)N3CCCCC3)cc2c1 (centres undefined)	none
COc1ccc(Cl)c(Cn2c(NCC(C)O)nc3c2c(=O)n(C)c(=O)n3C)c1 (centres undefined)	none
CN(C)c1ccc(-c2nn3c(-c4cccnc4)nnc3s2)cc1	none
Cc1cnc(NC(=O)CSc2nnc(COc3c(C)cccc3C)o2)s1	none
COc1ccc(-c2ccc(CCC(=O)O)n2C(C)C)cc1	none
CCN(CC)S(=O)(=O)c1ccc(C(=O)NCc2n[nH]c(=S)n2Cc2ccccc2)cc1	none
C/C(N)=C(/C#N)C(=O)CSc1nc2ccc(C)cc2[nH]1	none
CCOC(=O)N1CCN(S(=O)(=O)c2ccc3c(c2)CCN3C(=O)CC)CC1	none
COC(=O)c1ccccc1NC(=O)N1CSC[C@H]1C(=O)OC	none
CC(NC(=O)C1CCN(c2nnc(-n3cccc3)s2)CC1)C12CC3CC(CC(C3)C1)C2 (centres undefined)	none
Cc1ccc(-c2nc(NC(=O)CSc3nnnn3-c3ccccc3)ns2)cc1	none
O=C(Nc1nc2ccccc2s1)c1ccc(Cl)s1	none
O=C(O)CCCCNS(=O)(=O)c1ccc(Cl)c(C(F)(F)F)c1	none
Cc1cc(NC(=O)c2noc3c2CCCCC3)no1	none
CCOC(=O)CSc1nc2ccccc2c(=O)n1NC(=O)c1ccccc1	none
Fc1ccc(-c2nnc(NC3=NCCCCC3)o2)cc1	SF1 inhibitor 62
COc1ccccc1C(=O)Nc1cccc(N(C)S(C)(=O)=O)c1	none
CCSc1nc2c(cnn2-c2ccc(C)cc2)c(=O)[nH]1	none
Cc1ccccc1NC(=O)CSc1[nH]c(=O)cc(C)c1C#N	none
O=S(=O)(c1ccccc1)N(C1=NCCS1)S(=O)(=O)c1ccccc1	none
O=C(Nc1cccc(-c2nnc(-c3ccccc3)o2)c1)C1CCCCC1	none
CCCCN(CC)CCNS(=O)(=O)c1ccc2c(c1)oc(=O)n2C	none
CN(C)S(=O)(=O)c1cccc(C(=O)C2=C3SC=C(c4ccccc4)N3CC2)c1	none
Cc1cnc(C(=O)Nc2cccc3cccnc23)cn1	SF1 inhibitor 61
CCN1C=CC(=C2C(=O)c3ccccc3C2=O)C=C1	SF1 inhibitor 79.7
COCCNC(=O)c1cc(-c2ccccc2OC)on1	none
c1ccc(OCCSc2nnc3sc4ccccc4n23)cc1	SF1 inhibitor 54.2
COC1Cc2ccccc2N(C(=O)N2CCN(CCO)CC2)c2ccccc21 (centres undefined)	none
CN(C)c1nc(N)nc(-c2nc3ccccc3s2)n1	none
C=CCN1C(c2ccc(OCC)cc2)=CS/C1=C(\C#N)c1nnc2n1CCCCC2	none
COc1ccc(-n2nc(C(=O)NCC(=O)N3CCN(c4ccccn4)CC3)c3ccccc3c2=O)cc1	none
